Measurements as given in PubChem BioAssay (NCATS).
“And” between values parts separate entries of the source, which are not always exact repeats. Equal values may be shown once. Results filed as inconclusive are left out. The source made the active and inactive calls. Unless noted, calls follow the shape of the full dose curve.

What follows are compounds tested against Glucocorticoid receptor (Homo sapiens) (UniProt P04150) (assay: GR-EFC Redistribution (AID 451; also: potency is read from the fitted curve at half-maximal effect)). Details: CHO-K1 GR-EFC translocation, beta-gal luminescence, 2 h.
Chain of Glucocorticoid receptor (Homo sapiens) (P04150 whole entry, looked up, the tested form may be a part): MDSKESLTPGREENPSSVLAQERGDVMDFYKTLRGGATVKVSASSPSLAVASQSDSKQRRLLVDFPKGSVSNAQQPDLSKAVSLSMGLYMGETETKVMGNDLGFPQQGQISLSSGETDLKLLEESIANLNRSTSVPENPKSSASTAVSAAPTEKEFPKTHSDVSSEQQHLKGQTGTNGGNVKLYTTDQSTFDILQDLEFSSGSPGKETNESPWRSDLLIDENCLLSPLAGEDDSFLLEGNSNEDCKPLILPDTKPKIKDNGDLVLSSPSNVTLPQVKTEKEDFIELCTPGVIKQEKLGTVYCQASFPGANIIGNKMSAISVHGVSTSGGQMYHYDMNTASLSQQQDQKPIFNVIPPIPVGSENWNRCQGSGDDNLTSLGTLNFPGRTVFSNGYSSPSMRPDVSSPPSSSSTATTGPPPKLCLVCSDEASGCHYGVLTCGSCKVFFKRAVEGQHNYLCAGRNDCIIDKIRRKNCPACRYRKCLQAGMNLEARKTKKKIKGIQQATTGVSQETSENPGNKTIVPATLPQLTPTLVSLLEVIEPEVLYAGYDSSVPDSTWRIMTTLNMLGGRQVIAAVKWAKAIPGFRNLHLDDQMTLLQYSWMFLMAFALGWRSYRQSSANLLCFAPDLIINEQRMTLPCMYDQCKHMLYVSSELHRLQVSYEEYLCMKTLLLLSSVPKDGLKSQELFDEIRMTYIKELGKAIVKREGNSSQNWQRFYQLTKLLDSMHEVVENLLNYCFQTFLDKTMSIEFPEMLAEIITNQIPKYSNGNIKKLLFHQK
In short: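 CHO-K1 cells expressing nuclear EA and GR-ED fragments of b-gal; compounds titrated up to 46 uM final, 2 h at 37 C. GR nuclear translocation read as complemented b-gal luminescence after 1 h RT detection.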
In the case of `COC(=O)[C@@H](N)CCCN=C(N)N[N+](=O)[O-]`, the Potency is reported as > 46 µM (inactive). In the case of `C[C@@H](N)Cc1cnc[nH]1`, the Potency is reported as > 46 µM (inactive). With `CNCCc1ccc(O)c(O)c1` the Potency was > 46 µM (inactive). With `c1ccc(CCCN2CCN(CCOC(c3ccccc3)c3ccccc3)CC2)cc1` the Potency was > 46 µM (inactive). For `CN[C@@H]1C[C@@H](c2ccc(Cl)c(Cl)c2)c2ccccc21`, the Potency was > 46 µM (inactive). `O=C1CCCN1CC#CCN1CCCC1` was tested, and the Potency was > 46 µM (inactive). With `Cc1nc(-c2ccc(-c3ccc(C(=O)N4CCc5cc6c(cc54)C4(CCN(C)CC4)CO6)cc3)c(C)c2)no1` the Potency was > 46 µM (inactive). In the case of `O=C(O)Cc1cnc[nH]1`, the Potency is reported as > 46 µM (inactive). For `NC(=NCCC[C@H](N)C(=O)O)N[N+](=O)[O-]`, the Potency was > 20.6 µM (inactive). For `NCCc1c[nH]c2ccccc12`, the Potency was > 46 µM (inactive). With `CNCCc1c[nH]c2ccc(O)cc12` the Potency was > 46 µM (inactive). In the case of `CCOC(=O)c1cncn1[C@H](C)c1ccccc1`, the Potency is reported as > 46 µM (inactive). With `Cn1cnc(CCN)c1` the Potency was > 46 µM (inactive). For `CC(=O)OCC1=C(C(=O)O)N2C(=O)[C@@H](N)[C@@H]2SC1`, the Potency was > 20.6 µM (inactive). `CC[C@@]1(O)C(=O)OCc2c1cc1n(c2=O)Cc2cc3ccccc3nc2-1` was tested, and the Potency was > 46 µM (inactive) and > 20.6 µM (inactive). For `CCCN1CCO[C@@H]2c3cc(O)ccc3OC[C@H]21`, the Potency was > 46 µM (inactive). With `CCCCc1ccc(C(=O)O)nc1` the Potency was > 46 µM (inactive) and > 20.6 µM (inactive). With `CC(=O)NCCc1c[nH]c2ccccc12` the Potency was > 46 µM (inactive). With `Cc1nccc2c1[nH]c1ccccc12` the Potency was > 46 µM (inactive) and > 20.6 µM (inactive). With `C[C@@H]1O[C@H](C[N+](C)(C)C)C[C@H]1O` the Potency was > 46 µM (inactive). For `CC1=NN=C(c2ccc(N)cc2)c2cc3c(cc2C1)OCO3`, the Potency was > 46 µM (inactive). In the case of `CCCN(CCC)[C@@H]1CCc2ccc(O)cc2C1`, the Potency is reported as > 46 µM (inactive). With `O=c1cccc2n1CC1CNC[C@H]2C1` the Potency was > 46 µM (inactive). `NCc1cc(=O)[nH]o1` was tested, and the Potency was > 46 µM (inactive). For `O=C(O)CC[N+](=O)[O-]`, the Potency was > 46 µM (inactive). With `CCCN1CCC[C@H](c2cccc(O)c2)C1` the Potency was > 46 µM (inactive). In the case of `Clc1cnc(Oc2ccc(Oc3ncc(Cl)cc3Cl)cc2)c(Cl)c1`, the Potency is reported as > 46 µM (inactive). `NCCc1c[nH]c2ccc(O)cc12` was tested, and the Potency was > 46 µM (inactive) and > 20.6 µM (inactive). For `CC(C)Oc1cccnc1N(C)C1CCN(Cc2ccccc2)CC1`, the Potency was > 46 µM (inactive). `COc1ccc(C(=O)c2c(C)n(CCN3CCOCC3)c3cc(I)ccc23)cc1` was tested, and the Potency was > 46 µM (inactive). For `S=C(NC1CCCCC1)N1CCC(c2cnc[nH]2)CC1`, the Potency was > 46 µM (inactive).

The compounds below were run against Mitogen-activated protein kinase 10 (Mus musculus) (UniProt Q61831) (assay: JNK3 AlphaScreen Assay (AID 530; active = well fitted curve in either direction with a large enough effect, not every such curve was filed as active;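 also: kinase came from lysate of stimulated human HepG2 cells; signal reports phosphorylation of biotinylated GST-cJun 1-79 at Ser73 with 10 µM ATP; % is scaled to controls: 0 for no effect and ±100 for the full control effect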)). Details: JNK3 lysate, c-Jun phosphorylation; series mostly up to 57.1 µM; activity change, negative = inhibition: at the top concentration.
In short: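 HepG2 lysate (IL-1b/TNFa pre-activated) + biotin-GST-cJun 1-79 + anti-pSer73 cJun; cpd titration, 15 min RT; ATP 10 uM start; Tris pH 7.6, MgCl2, DTT, vanadate; beads in EDTA buffer; AlphaScreen.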
With `COC(=O)[C@@H](N)CCCN=C(N)N[N+](=O)[O-]` the “activity change, negative = inhibition” value was 6.69% (inactive). With `C[C@@H](N)Cc1cnc[nH]1` the “activity change, negative = inhibition” value was -13.8% (inactive). For `CNCCc1ccc(O)c(O)c1`, the “activity change, negative = inhibition” value was 7.19% (inactive). With `c1ccc(CCCN2CCN(CCOC(c3ccccc3)c3ccccc3)CC2)cc1` the outcome was “inactive”. For `CN[C@@H]1C[C@@H](c2ccc(Cl)c(Cl)c2)c2ccccc21`, the “activity change, negative = inhibition” value was -15.4% (inactive). `O=C1CCCN1CC#CCN1CCCC1` was tested, and the “activity change, negative = inhibition” value was -7.78% (inactive). In the case of `Cc1nc(-c2ccc(-c3ccc(C(=O)N4CCc5cc6c(cc54)C4(CCN(C)CC4)CO6)cc3)c(C)c2)no1`, the outcome is reported as “inactive”. `O=C(O)Cc1cnc[nH]1` was tested, and the “activity change, negative = inhibition” value was -16.6% (inactive). In the case of `NC(=NCCC[C@H](N)C(=O)O)N[N+](=O)[O-]`, the “activity change, negative = inhibition” value is reported as 19.8% (inactive). In the case of `NCCc1c[nH]c2ccccc12`, the “activity change, negative = inhibition” value is reported as 7.66% (inactive). `CNCCc1c[nH]c2ccc(O)cc12` was tested, and the “activity change, negative = inhibition” value was 11.3% (inactive). In the case of `CCOC(=O)c1cncn1[C@H](C)c1ccccc1`, the “activity change, negative = inhibition” value is reported as 5.76% (inactive). `Cn1cnc(CCN)c1` was tested, and the “activity change, negative = inhibition” value was 1.06% (inactive). `CC(=O)OCC1=C(C(=O)O)N2C(=O)[C@@H](N)[C@@H]2SC1` was tested, and the “activity change, negative = inhibition” value was 8.16% [at 25.6 µM] (inactive). With `CC[C@@]1(O)C(=O)OCc2c1cc1n(c2=O)Cc2cc3ccccc3nc2-1` the outcome was “inactive”. With `CCCN1CCO[C@@H]2c3cc(O)ccc3OC[C@H]21` the “activity change, negative = inhibition” value was -3.38% (inactive). For `CCCCc1ccc(C(=O)O)nc1`, the outcome was “inactive”. In the case of `CC(=O)NCCc1c[nH]c2ccccc12`, the outcome is reported as “inactive”. For `Cc1nccc2c1[nH]c1ccccc12`, the “activity change, negative = inhibition” value was -19.1% [at 25.6 µM] (inactive). With `C[C@@H]1O[C@H](C[N+](C)(C)C)C[C@H]1O` the “activity change, negative = inhibition” value was -1.36% (inactive). `CC1=NN=C(c2ccc(N)cc2)c2cc3c(cc2C1)OCO3` was tested, and the outcome was “inactive”. With `CCCN(CCC)[C@@H]1CCc2ccc(O)cc2C1` the outcome was “inactive”. With `O=c1cccc2n1CC1CNC[C@H]2C1` the outcome was “inactive”. `NCc1cc(=O)[nH]o1` was tested, and the outcome was “inactive”. In the case of `O=C(O)CC[N+](=O)[O-]`, the “activity change, negative = inhibition” value is reported as 10% (inactive). `CCCN1CCC[C@H](c2cccc(O)c2)C1` was tested, and the “activity change, negative = inhibition” value was -7.85% (inactive). `Clc1cnc(Oc2ccc(Oc3ncc(Cl)cc3Cl)cc2)c(Cl)c1` was tested, and the “activity change, negative = inhibition” value was 10.5% (inactive). With `NCCc1c[nH]c2ccc(O)cc12` the “activity change, negative = inhibition” value was -9.06% [at 25.6 µM] (inactive). `CC(C)Oc1cccnc1N(C)C1CCN(Cc2ccccc2)CC1` was tested, and the “activity change, negative = inhibition” value was -12.8% (inactive). `S=C(NC1CCCCC1)N1CCC(c2cnc[nH]2)CC1` was tested, and the “activity change, negative = inhibition” value was -14.6% (inactive).
